Dicer processing = inhibitors of human Dicer processing of pre-microRNA; Q9UPY3; hit rate 6% among 47,000; cat-ELCCA pre-miR-21 Dicer processing, chemiluminescence; active compounds read high; z-score at 25 µM; in the data active = z-score above about 3, passing the limit was not always enough;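 also: higher signal means more uncleaved substrate so more Dicer inhibition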
Of the large screens only hits and unclear results are named; the others gave an inactive call. Shown is part of a subset that was picked to be rich in hits.

CCn1c2ccccc2c2cc([N+](=O)[O-])ccc21	none
N#Cc1nc(COc2cccc(Cl)c2)oc1NCc1cccnc1	Dicer processing 3.8
Cn1c(NC2CCCC2)nc2c1c(=O)n(Cc1ccc(F)cc1)c(=O)n2C	none
Cn1c(SCC(=O)Nc2ccccc2)nnc1SCC(=O)Nc1ccccc1	none
Cc1cc(=O)[nH]c(SCC(N)=O)n1	Dicer processing 4.6
CCOC(=O)n1c(=S)oc2ccccc21	none
O=C(CC(Sc1ccc(Cl)cc1)c1ccc(Cl)cc1)c1ccccc1 (configuration not stated)	none
Cn1c2ccccc2c2nnc(SCc3ccccc3)nc21	none
O=C(NNc1cc(Cl)ccc1Cl)c1sccc1Cl	Dicer processing 5.2
CC(C)c1ccc(S(=O)(=O)N(C(=O)c2ccncc2)c2ccc3oc(=O)sc3c2)cc1	none
CSc1ncc(S(=O)(=O)Cc2cccs2)c(N)n1	none
Cc1ccc2nc3c(nc2c1C)C(O)=C3O	Dicer processing 4.2
N#C/C(=N\OC(=O)c1ccc(C(F)(F)F)cc1)S(=O)(=O)c1cccs1	Dicer processing 5.5
COc1ccc(-c2csc(-c3c(C)noc3N(C(C)=O)C(C)=O)n2)cc1	none
O=C(OC(CN1CCCCC1)CN1CCCCC1)c1ccccc1	none
CS(=O)(=NC(=O)Nc1ccc(Cl)cc1)c1ccccc1 (configuration not stated)	none
CC(C)CC(C(=O)O)N1C(=O)C2CC=C(Cl)CC2C1=O (configuration not stated)	none
CCCCc1c(O)nc(SCCN(C)C)n(-c2ccccc2)c1=O	none
COC(=O)C1=C(C(=O)OC)SC(=C2C(=S)C(C)(C)N(C(=O)C(C)C)c3cc(C)ccc32)S1	none
CSC(N)=Nc1ccc(Cl)c(Cl)c1	none
COC(=O)C(C)N(C#N)c1nc(C)cc(C)n1 (configuration not stated)	Dicer processing 6
Cc1ccc(-c2nc(-c3ccccc3)no2)cc1	none
O=C(CN1C(=O)c2ccccc2S1(=O)=O)c1ccccc1	none
CCCOC(=O)C1=C(C)NC2=C(C(=O)CC(C)(C)C2)C1c1ccc(C(=O)OC)cc1 (configuration not stated)	none
Cc1ccc(S(=O)(=O)N2CCN(Cc3ccc4c(c3)OCO4)CC2)cc1C	none
O=C1c2oc3ccc(Br)cc3c(=O)c2C(c2ccc(O)cc2)N1Cc1ccccc1 (configuration not stated)	none
O=C(O)c1ccc2nc(-c3cccc(-c4nc5ccc(C(=O)O)cc5[nH]4)c3)[nH]c2c1	none
COc1ccc(-c2nc3n(n2)C(=O)CC(c2cccc4ccccc24)S3)cc1 (configuration not stated)	Dicer processing 4.2
O=C1/C(=C/c2ccc(-c3nn[nH]n3)cc2)C(c2ccccc2)Oc2ccccc21 (configuration not stated)	none
Cc1c(Cl)cccc1NC(=S)NN(C)C	none
CC(C)c1ccc(NC(=S)NN)cc1	none
O=S(=O)(N=S1CCN(c2ccc(C(F)(F)F)cn2)CC1)c1ccc(Cl)cc1	none
CC1(C)Cc2c(C#N)c(SCc3ccccc3)nc(N3CCOCC3)c2CO1	none
C=CCN1C(=O)C2(/C(=C(/O)c3ccc(Cl)cc3)C(=O)C(=O)N2CCCOC)c2ccccc21 (configuration not stated)	Dicer processing 3.4
C=CCSC1=C(C#N)C(c2ccc(Cl)cc2)CC(=O)N1 (configuration not stated)	none
O=C(CC1(O)C(=O)N(Cc2ccc(Cl)cc2)c2ccccc21)c1cccs1 (configuration not stated)	none
CCOc1ccc(/C(O)=C2/C(=O)C(=O)N(CCN(C)C)C23C(=O)N(CC)c2ccccc23)cc1 (configuration not stated)	none
CCCOc1ccccc1C1C(C(=O)OCC)=C(C)Nc2nnnn21 (configuration not stated)	none
CCCCCN1C(=O)c2cccc3cccc(c23)C1=O	none
COc1cccc(CNCc2ccc3c(c2)OCO3)c1OC	none
O=C(/C=C/c1ccccc1)OCC1CCCN2CCCCC12 (configuration not stated)	none
COc1ccccc1Nc1nc(-c2sc(N)nc2C)cs1	none
CCOC(=O)c1cnc(NC(=O)CSc2nnc3sc4ccccc4n23)s1	Dicer processing 4.3
O=C(Nc1ccc(C(F)(F)F)cc1)O/N=C/c1c(Cl)cccc1Cl	none
COc1ccc(NC(=O)c2c(NC(=O)COc3ccc(Cl)cc3)sc3c2CCC3)cc1	none
CCOC(=O)C1=C(C(=O)OCC)SC(=C2C(=S)C(C)(C)N(C(C)=O)c3cc(C)ccc32)S1	Dicer processing 3.4
COC(=O)c1c(NC(=O)C2COc3ccccc3O2)sc2c1CCCC2 (configuration not stated)	none
Cc1noc(C)c1C(=O)Nc1ccc(N2CCOCC2)nc1N1CCOCC1	none
Cc1nonc1NC(=O)OC(C)C	none
NS(=O)(=O)c1ccc(NC(=O)CCCC(=O)O)cc1	none
O=C1C(=O)N(CCN2CCOCC2)C(c2cccs2)/C1=C(\O)c1ccccc1 (configuration not stated)	none
FC(F)(F)Oc1ccccc1NC(=S)N1CCc2c([nH]c3ccccc23)C1C(F)(F)F (configuration not stated)	none
N#Cc1c(OCC(F)(F)F)ccc(Sc2ncccc2C(F)(F)F)c1OCC(F)(F)F	none
CCOc1ccc(C2c3c(oc4ccccc4c3=O)C(=O)N2c2ccc(C)cn2)cc1OCC (configuration not stated)	none
CCC(Oc1ccccc1)C(=O)Nc1nc2c(s1)C(=O)CC(C)(C)C2 (configuration not stated)	none
C=CCOc1cc(=O)[nH]c2ccccc12	Dicer processing 4.7
NC(=O)C1CCN(CN2C(=O)c3ccccc3C2=O)CC1	none
COc1ccc([N+](=O)[O-])c(OC)c1C(=O)NCC1CC1	Dicer processing 4.9
COC(=O)c1ccc(N2C(=O)C3C4C=CC(CC4)C3C2=O)cc1 (configuration not stated)	none
CC(C)S(=O)(=O)c1csc(C(N)=O)c1Cl	none
CN(Cc1ccccc1)C(=O)c1cc2n(n1)C(C(F)(F)F)CC(c1ccccc1)N2 (configuration not stated)	Dicer processing 3.02
COc1ccc(C2CC(=O)C3=C(C2)NC(C)=C(C(=O)OC2CCCC2)C3c2ccccc2)cc1 (configuration not stated)	none
S=c1[nH]nc(Cc2ccccc2)n1-c1ccc(Cl)cc1	none
O=C(c1ccc(Br)cc1)C(C(=O)N1CCCCC1)n1ccccc1=O (configuration not stated)	Dicer processing 3.3
O=C(NNc1c(Cl)cccc1Cl)NS(=O)(=O)c1ccc(Cl)cc1	none
C/C(=N\N=C(/C)c1ccc(F)cc1)c1ccc(F)cc1	none
Cc1ccn2c(-c3csc(Nc4ccc(N(C)C)cc4)n3)c(C)nc2c1	Dicer processing 5.5
CN1CCN(C(=O)CSc2nc3c(c(C(F)(F)F)n2)CCc2ccccc2-3)CC1	none
c1ccc(-c2c(-c3ccccc3)n(Cc3ccco3)c3ncnc(NCc4ccco4)c23)cc1	none
O=C1NC(=O)c2cc(S(=O)(=O)NCCCO)cc3cccc1c23	none
O=C1NCCCC1C(=O)N1CCN(C(=O)c2ccco2)CC1 (configuration not stated)	none
COc1ccc(/C=N/N=C/c2ccc(OC)c(OC)c2)cc1OC	none

Screening data deposited in PubChem BioAssay by Center for Chemical Genomics, University of Michigan.
